From PubChem BioAssay (Tox21)
Records with an inconclusive call do not appear. The source made the active and inactive calls. Unless noted, calls follow the shape of the dose curve; as a rule, active = well fitted curve in the direction sought with a large enough effect in the repeat runs; inconclusive = weak or mixed curves; inactive = no such curve, though single readings can be large; an effect the other way counts as inactive or inconclusive.

Legend:
[1] = molecular target: Thyrotropin receptor (Homo sapiens) (UniProt P16473); assay: qHTS assay to identify small molecule antagonists of the thyroid stimulating hormone receptor (TSHR) signaling pathway (AID 1259385; calls by dose curve; also: nearly all actives have a fitted effect of over 20% in size)
In short: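 Antagonist mode: compound-treated TSHR-expressing HEK293 cells were stimulated with 1.5 ng/mL TSH (final) in presence of Ro20-1724 for 30 min at RT. HTRF cAMP detection after 1 h; each compound tested at 15 concentrations, triplicate.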

[2] = qHTS assay to identify small molecule agonists of the estrogen receptor alpha (ER-alpha) signaling pathway in the presence of an antagonist - cell viability counter screen (AID 1259386); also: series mostly up to about 92 µM; nearly all actives have a fitted effect of over 30% in size
In short: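 Compounds tested at 15 concentrations for 22 h at 37C alongside 10.0nM (final) ICI-182,780 antagonist, in VM7Luc4E2 cells grown in phenol red-free, charcoal-stripped medium. Viability read by CellTiter-Fluor fluorescence after 1 h reagent incubation.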

[3] = molecular target: Progesterone receptor (Homo sapiens) (UniProt P06401); assay: qHTS assay to identify small molecule agonists of the progesterone receptor (PR) signaling pathway (AID 1346784; calls by dose curve; also: nearly all actives have a fitted effect of over 30% in size)
In short: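 Reporter assay, GripTite PR-UAS-bla HEK 293T cells: 16 hr exposure to DMSO-dissolved compounds at 37C, 5% CO2, in steroid-depleted (2% charcoal-stripped FBS) medium; beta-lactamase measured by FRET fluorescence.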

[4] = molecular target: Progesterone receptor (Homo sapiens) (UniProt P06401); assay: qHTS assay to identify small molecule antagonists of the progesterone receptor (PR) signaling pathway (AID 1346795; active = well fitted inhibition curve with a large enough effect in the signal ratio in the repeat runs, not every such curve was filed as active; the % refers to the signal ratio)
In short: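 Stimulus R5020 at 1 nM final; cells HEK293T PR-UAS-bla; medium with 2% charcoal-stripped FBS; compound exposure 16 hr at 37C, 5% CO2; detection by FRET beta-lactamase substrate, 2 hr, room temperature.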

[5] = qHTS assay to identify small molecule antagonists of the progesterone receptor (PR) signaling pathway - cell viability counter screen (AID 1346798); also: series mostly up to about 92 µM; nearly all actives have a fitted effect of over 50% in size
In short: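 In the same plates used for the beta-lactamase readout, cell viability of compound- and R5020-treated PR-UAS-bla HEK293T cells (16 hr, 37C) was assessed by CellTiter-Glo luminescence.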

[6] = qHTS assay to identify small molecule agonists of the progesterone receptor (PR) signaling pathway - cell viability counter screen (AID 1346799; calls by dose curve; also: nearly all actives have a fitted effect of over 45% in size)
In short: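 Multiplexed viability read: CellTiter-Glo luminescence, 30 min RT, following LiveBLAzer FRET measurement on PR-UAS-bla HEK293T cells exposed to compounds 16 hr.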

[7] = qHTS assay to identify small molecule antagonists of the TGF-beta/Smad signaling pathway - cell viability counter screen (AID 1346824); also: nearly all actives have a fitted effect of over 50% in size
In short: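 Cytotoxicity counter-screen run in the same wells as the beta-lactamase Smad reporter read: CellTiter-Glo luminescence after 30 min at room temperature. HEK 293T SBE-bla cells had 5 hr compound exposure at 37 C with TGF-beta1 (0.25 ng/mL stock).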

[8] = qHTS assay to identify small molecule agonists of the TGF-beta/Smad signaling pathway - cell viability counter screen (AID 1346829); also: top concentration of the series differs between compounds; nearly all actives have a fitted effect of over 45% in size
In short: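 After overnight seating at 37 C and 5% CO2, reporter cells got compounds for 5 hr and FRET substrate for 2 hr; cell viability then came from CellTiter-Glo luminescence.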

[9] = qHTS assay to identify small molecule agonists of the TGF-beta/Smad signaling pathway (AID 1346859; active = well fitted activation curve with a large enough effect in the signal ratio in the repeat runs, not every such curve was filed as active; the % refers to the signal ratio; also: series mostly up to about 77 µM)
In short: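 Screening used HEK 293T SBE-bla cells at 4,000/well. Test agents: 5 hr, 37 C. Detection: FRET substrate, 2 hr RT, then excitation 405 nm with emissions at 460 and 530 nm.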

[10] = molecular target: Thyrotropin-releasing hormone receptor (Homo sapiens) (UniProt P34981); assay: qHTS assay to identify small molecule antagonists of the thyrotropin-releasing hormone receptor (TRHR) signaling pathway (AID 1346877; active = well fitted inhibition curve with a large enough effect in the repeat runs, not every such curve was filed as active; also: series mostly up to about 51 µM)
In short: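 Antagonist mode: after a 5 min room-temperature compound exposure, cells were stimulated with 1 nM (final) TRH. Dye-loaded TRHR-HEK293 cells were used, and calcium-dependent fluorescence was followed for 3 min, with 15-point titrations run in triplicate.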

[11] = molecular target: Thyrotropin-releasing hormone receptor (Homo sapiens) (UniProt P34981); assay: qHTS assay to identify small molecule agonists of the thyrotropin-releasing hormone receptor (TRHR) signaling pathway (AID 1346891; calls by dose curve; also: series mostly up to about 58 µM)
In short: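 Readout was intracellular calcium fluorescence in TRHR-Hek293 cells. Cells were incubated 18 h, dye-loaded 2 h at 37 °C, and treated with compound in agonist mode.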

[12] = Human pregnane X receptor (PXR) small molecule agonists, qHTS cell viability counter screen (AID 1346977); also: nearly all actives have a fitted effect of over 50% in size
In short: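 In each well, the PXR reporter HepG2 line was checked for viability: CellTiter-Fluor reagent added 23hr post-dosing, fluorescence read after 1hr incubation at 37C.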

[13] = Caspase-3/7 induction in CHO-K1 cells by small molecules, qHTS cell viability counter screen (AID 1346979); also: nearly all actives have a fitted effect of over 35% in size
In short: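 Following a 5hr settling period, CHO-K1 cells at 1,500 per well received DMSO-dissolved compounds. Cell viability was quantified 16hr later by CellTiter-Fluor fluorescence, measured after 1hr with reagent at 37C.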

[14] = Caspase-3/7 induction in CHO-K1 cells by small molecules, qHTS assay (AID 1346980); also: nearly all actives have a fitted effect of over 15% in size
In short: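 Luminescent Caspase-Glo 3/7 read (30min, room temperature) quantified apoptosis induction. Cells were wild-type CHO-K1, treated with compound for 17hr at 37 C and 5% CO2.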

[15] = Caspase-3/7 induction in HepG2 cells by small molecules, qHTS cell viability counter screen (AID 1346981); also: series mostly up to about 92 µM; nearly all actives have a fitted effect of over 30% in size
In short: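 CellTiter-Fluor fluorescence measured viability in the same wells used for Caspase-Glo 3/7. HepG2 (wild type) at 2,000 cells/well were pre-incubated 5 hr, dosed, and given reagent at 16 hr, with 1 hr further at 37C.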

[16] = molecular target: Nuclear receptor subfamily 1 group I member 2 (Homo sapiens) (UniProt O75469); assay: Human pregnane X receptor (PXR) small molecule agonists, qHTS assay (AID 1346982); also: nearly all actives have a fitted effect of over 35% in size
In short: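 Agonist mode: luminescence from ONE-Glo after 24 h compound exposure at 37C in HepG2 cells carrying hPXR-responsive CYP3A4 luciferase, plated in charcoal-stripped serum medium 5 h beforehand.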

[17] = Caspase-3/7 induction in HepG2 cells by small molecules, qHTS assay (AID 1346978); also: nearly all actives have a fitted effect of over 15% in size
In short: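 Caspase-3/7 induction was measured by Caspase-Glo 3/7 luminescence (30 min, room temperature) after a 17 hr compound exposure of wild-type HepG2 cells seeded at 2,000 per well and pre-incubated 5 hr.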

[18] = molecular target: Nuclear receptor subfamily 1 group I member 2 (Rattus norvegicus) (UniProt Q9R1A7); assay: Rat pregnane X receptor (rPXR) activation by small molecules, qHTS assay (AID 1346983); conditions: rPXR luciferase reporter cells, One-Glo luminescence, 24 h; max activation: hits give high values; also: nearly all actives have a fitted effect of over 20% in size
In short: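 Luminescent readout (One-Glo luciferase, 30 min room temperature) followed 24 hr compound treatment at 37 C of rPXR cells plated 2,000 per well and preincubated 5hr; qHTS format with compounds delivered in DMSO.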

[19] = molecular target: Nuclear receptor subfamily 1 group I member 2 (Homo sapiens) (UniProt O75469); assay: CYP3A4 induction through human pregnane X receptor (PXR) by small molecules, qHTS assay (AID 1346984); also: nearly all actives have a fitted effect of over 40% in size
In short: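 Read-out is luminescence after One-Glo addition, following a 3 hr, 37C incubation with Luciferin-IPA CYP3A4 substrate (3uM final). Before that, compounds were on DPX-2 cells (HepG2 co-transfected with PXR element plus CYP3A4-promoter luciferase) for 24 hr at 37C.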

[20] = molecular target: Nuclear receptor subfamily 1 group I member 2 (Homo sapiens) (UniProt O75469); assay: Human pregnane X receptor (PXR) activation by small molecules, qHTS assay (AID 1346985); also: nearly all actives have a fitted effect of over 40% in size
In short: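 DPX-2 cells (HepG2 co-transfected with a PXR response element and a CYP3A4-promoter luciferase construct) were seeded at 2,000 per well, rested 5 hr at 37C, then exposed to DMSO-dissolved compounds for 24 hr. Activation was read as luciferase luminescence.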
% is scaled to controls: 0 for no effect and ±100 for the full control effect.

Thyrotropin-releasing hormone receptor (Homo sapiens), sequence (P34981 whole entry, looked up): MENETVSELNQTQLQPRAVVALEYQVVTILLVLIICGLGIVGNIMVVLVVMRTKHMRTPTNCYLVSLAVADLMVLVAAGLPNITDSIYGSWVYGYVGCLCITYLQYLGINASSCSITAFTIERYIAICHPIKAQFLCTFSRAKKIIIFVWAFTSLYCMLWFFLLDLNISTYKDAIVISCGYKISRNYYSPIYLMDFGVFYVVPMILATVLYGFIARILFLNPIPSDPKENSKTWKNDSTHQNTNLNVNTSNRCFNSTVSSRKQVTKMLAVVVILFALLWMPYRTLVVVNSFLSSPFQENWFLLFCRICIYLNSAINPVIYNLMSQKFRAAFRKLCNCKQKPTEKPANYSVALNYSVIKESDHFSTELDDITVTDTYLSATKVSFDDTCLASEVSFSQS
Nuclear receptor subfamily 1 group I member 2 (Homo sapiens), sequence (O75469 whole entry, looked up): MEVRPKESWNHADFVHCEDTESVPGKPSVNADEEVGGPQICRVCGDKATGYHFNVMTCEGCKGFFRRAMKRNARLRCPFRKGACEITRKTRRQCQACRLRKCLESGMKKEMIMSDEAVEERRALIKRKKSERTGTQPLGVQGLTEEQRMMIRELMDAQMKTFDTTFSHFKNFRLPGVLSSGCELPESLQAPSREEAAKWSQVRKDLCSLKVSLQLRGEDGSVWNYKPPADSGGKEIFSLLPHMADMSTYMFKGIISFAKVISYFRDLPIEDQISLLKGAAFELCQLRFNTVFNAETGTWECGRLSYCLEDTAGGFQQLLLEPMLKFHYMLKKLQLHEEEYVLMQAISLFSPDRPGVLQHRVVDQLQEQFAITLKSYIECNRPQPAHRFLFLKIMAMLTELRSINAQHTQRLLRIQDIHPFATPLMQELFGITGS
Thyrotropin receptor (Homo sapiens), sequence (P16473 whole entry, looked up): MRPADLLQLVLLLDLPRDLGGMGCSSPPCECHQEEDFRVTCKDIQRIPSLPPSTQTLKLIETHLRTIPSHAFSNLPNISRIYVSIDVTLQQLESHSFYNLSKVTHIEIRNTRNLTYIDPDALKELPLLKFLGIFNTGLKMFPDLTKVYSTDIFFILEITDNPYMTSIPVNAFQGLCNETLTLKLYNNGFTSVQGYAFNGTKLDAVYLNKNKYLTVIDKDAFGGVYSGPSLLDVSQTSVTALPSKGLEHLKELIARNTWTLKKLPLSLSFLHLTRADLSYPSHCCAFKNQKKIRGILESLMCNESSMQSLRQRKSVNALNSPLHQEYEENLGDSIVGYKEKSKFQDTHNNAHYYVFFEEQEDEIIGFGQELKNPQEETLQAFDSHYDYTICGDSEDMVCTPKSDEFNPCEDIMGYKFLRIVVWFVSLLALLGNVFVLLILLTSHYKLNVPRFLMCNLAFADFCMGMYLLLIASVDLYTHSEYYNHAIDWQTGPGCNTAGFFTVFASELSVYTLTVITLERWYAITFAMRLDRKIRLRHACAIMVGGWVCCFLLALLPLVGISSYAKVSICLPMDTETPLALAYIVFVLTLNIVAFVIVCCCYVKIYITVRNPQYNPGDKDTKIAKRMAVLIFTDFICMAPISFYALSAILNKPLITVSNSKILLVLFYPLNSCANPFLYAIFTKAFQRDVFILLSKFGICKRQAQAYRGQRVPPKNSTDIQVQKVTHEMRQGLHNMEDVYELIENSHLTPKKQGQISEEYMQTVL
Progesterone receptor (Homo sapiens), sequence (P06401 whole entry, looked up): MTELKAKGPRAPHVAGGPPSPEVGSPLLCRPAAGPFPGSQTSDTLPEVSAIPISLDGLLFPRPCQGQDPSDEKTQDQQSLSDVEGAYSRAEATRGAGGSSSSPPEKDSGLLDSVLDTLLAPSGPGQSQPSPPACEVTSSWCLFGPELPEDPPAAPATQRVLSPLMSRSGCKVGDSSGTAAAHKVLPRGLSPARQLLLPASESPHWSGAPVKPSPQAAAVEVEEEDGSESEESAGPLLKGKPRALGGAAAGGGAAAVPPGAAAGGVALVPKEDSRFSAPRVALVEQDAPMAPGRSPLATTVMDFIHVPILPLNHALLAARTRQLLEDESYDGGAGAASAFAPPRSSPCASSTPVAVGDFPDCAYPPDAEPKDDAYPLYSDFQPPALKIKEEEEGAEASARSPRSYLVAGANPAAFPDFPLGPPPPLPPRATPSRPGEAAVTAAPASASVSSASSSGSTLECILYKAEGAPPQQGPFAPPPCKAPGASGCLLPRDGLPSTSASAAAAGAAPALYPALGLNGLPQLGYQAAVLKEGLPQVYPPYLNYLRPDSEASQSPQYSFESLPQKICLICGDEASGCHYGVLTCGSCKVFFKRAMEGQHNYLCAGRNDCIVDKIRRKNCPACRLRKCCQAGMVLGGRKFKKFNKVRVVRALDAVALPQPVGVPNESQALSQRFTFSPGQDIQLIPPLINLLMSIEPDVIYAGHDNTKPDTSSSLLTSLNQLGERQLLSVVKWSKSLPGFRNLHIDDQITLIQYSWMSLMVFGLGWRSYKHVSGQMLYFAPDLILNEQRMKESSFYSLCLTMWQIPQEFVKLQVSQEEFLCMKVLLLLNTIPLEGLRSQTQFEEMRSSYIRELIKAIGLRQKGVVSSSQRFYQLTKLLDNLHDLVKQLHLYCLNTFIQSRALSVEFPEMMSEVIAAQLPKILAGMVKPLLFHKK
Nuclear receptor subfamily 1 group I member 2 (Rattus norvegicus), sequence (Q9R1A7 whole entry, looked up): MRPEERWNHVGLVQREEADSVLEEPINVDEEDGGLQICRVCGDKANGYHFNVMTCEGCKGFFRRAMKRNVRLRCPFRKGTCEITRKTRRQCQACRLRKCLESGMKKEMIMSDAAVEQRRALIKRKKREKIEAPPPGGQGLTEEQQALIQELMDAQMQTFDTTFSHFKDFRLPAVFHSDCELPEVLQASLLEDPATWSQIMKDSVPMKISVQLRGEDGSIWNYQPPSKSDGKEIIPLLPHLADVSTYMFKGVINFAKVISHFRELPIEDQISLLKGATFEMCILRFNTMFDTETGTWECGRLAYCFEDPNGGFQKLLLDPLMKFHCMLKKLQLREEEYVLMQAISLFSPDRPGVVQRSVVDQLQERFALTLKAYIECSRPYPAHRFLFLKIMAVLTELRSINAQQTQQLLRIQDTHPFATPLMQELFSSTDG

CCCCCCCCCCC1CO1 (centres undefined)
inactive: Potency [1] | outcome [2] | Potency [3] | Potency [4] | Potency [5] | Potency [6] | outcome [7] | outcome [8] | outcome [9] | outcome [10] | outcome [11] | Potency [12] | Potency [13] | outcome [14] | outcome [15] | Potency [16]

Cc1ncc(CSSCc2cnc(C)c(O)c2CO)c(CO)c1O
inactive: Potency [1] | outcome [2] | Potency [3] | Potency [4] | Potency [5] | Potency [6] | outcome [7] | outcome [8] | outcome [9] | outcome [10] | outcome [11] | Potency [12] | outcome [17] | Potency [13] | outcome [14] | Potency [16] | max activation [18] -2.5% | Potency [19] | Potency [20]

CO
inactive: Potency [1] | outcome [2] | Potency [3] | Potency [4] | Potency [5] | Potency [6] | outcome [7] | outcome [8] | outcome [9] | outcome [10] | outcome [11] | Potency [12] | outcome [17] | Potency [13] | outcome [14] | outcome [15] | max activation [18] -1.84%

O=C(O)C1CCC1
inactive: Potency [1] | outcome [2] | Potency [3] | Potency [4] | Potency [5] | Potency [6] | outcome [7] | outcome [8] | outcome [9] | outcome [10] | outcome [11] | Potency [12] | outcome [17] | Potency [13] | outcome [14] | outcome [15] | Potency [16]

CCCCCCCCCCCCCCC
inactive: Potency [1] | outcome [2] | Potency [3] | Potency [4] | Potency [5] | Potency [6] | outcome [7] | outcome [8] | outcome [9] | outcome [10] | outcome [11] | Potency [12] | outcome [17] | Potency [13] | outcome [14] | outcome [15] | Potency [16]

CC(C)COC(=O)c1ccccc1O
inactive: Potency [1] | outcome [2] | Potency [3] | Potency [4] | Potency [5] | Potency [6] | outcome [7] | outcome [8] | outcome [9] | outcome [10] | outcome [11] | Potency [12] | Potency [13] | outcome [14] | Potency [16]

CCCCCCC(CCCCCCCCCCC(=O)OCC(COC(C)=O)OC(C)=O)OC(C)=O (centres undefined)
inactive: Potency [1] | outcome [2] | Potency [3] | Potency [4] | Potency [5] | Potency [6] | outcome [7] | outcome [8] | outcome [9] | outcome [10] | outcome [11] | Potency [12] | outcome [17] | Potency [13] | outcome [14] | outcome [15] | Potency [16]

C=C(C)C(=O)OCCC(C)OC(=O)C(=C)C (centres undefined)
inactive: Potency [1] | outcome [2] | Potency [3] | Potency [4] | Potency [5] | Potency [6] | outcome [7] | outcome [8] | outcome [9] | outcome [10] | outcome [11] | Potency [12] | outcome [17] | Potency [13] | outcome [14] | outcome [15] | Potency [16]

CCCCc1ccc(N)cc1
inactive: Potency [1] | outcome [2] | Potency [3] | Potency [4] | Potency [5] | Potency [6] | outcome [7] | outcome [8] | outcome [9] | Potency [12] | outcome [17] | Potency [13] | outcome [14] | outcome [15] | Potency [16]

O=C(O)c1ccc[n+]([O-])c1
inactive: Potency [1] | outcome [2] | Potency [3] | Potency [4] | Potency [5] | Potency [6] | outcome [7] | outcome [8] | outcome [9] | outcome [10] | outcome [11] | Potency [12] | outcome [17] | Potency [13] | outcome [14] | Potency [16] | max activation [18] -2.52% | Potency [19] | Potency [20]

CO[Si](OC)(OC)OC
inactive: Potency [1] | outcome [2] | Potency [3] | Potency [4] | Potency [5] | Potency [6] | outcome [7] | outcome [8] | outcome [9] | outcome [10] | outcome [11] | Potency [12] | outcome [17] | Potency [13] | outcome [14] | outcome [15] | Potency [16]

CCO[Si](C)(OCC)OCC
inactive: Potency [1] | outcome [2] | Potency [3] | Potency [4] | Potency [5] | Potency [6] | outcome [7] | outcome [8] | outcome [9] | outcome [10] | outcome [11] | Potency [12] | outcome [17] | Potency [13] | outcome [14] | Potency [16]

C=CC(=O)OCCCCCC
inactive: Potency [1] | outcome [2] | Potency [3] | Potency [4] | Potency [5] | Potency [6] | outcome [7] | outcome [8] | outcome [9] | outcome [10] | outcome [11] | Potency [12] | outcome [17] | Potency [13] | outcome [14] | outcome [15] | Potency [16]

CC(C)CCCC(C)NCCC(C)C (centres undefined)
inactive: Potency [1] | outcome [2] | Potency [3] | Potency [4] | Potency [5] | Potency [6] | outcome [7] | outcome [8] | outcome [9] | outcome [10] | outcome [11] | Potency [12] | Potency [13] | outcome [14] | Potency [16]

Nc1ncnc2c1ncn2Cc1c(F)cccc1Cl
inactive: Potency [1] | outcome [2] | Potency [3] | Potency [4] | Potency [5] | Potency [6] | outcome [7] | outcome [8] | outcome [9] | outcome [10] | outcome [11] | Potency [12] | Potency [13] | outcome [14] | outcome [15]

OCCN1C[C@H](O)[C@@H](O)[C@H](O)[C@H]1CO
inactive: Potency [1] | outcome [2] | Potency [3] | Potency [4] | Potency [5] | Potency [6] | outcome [7] | outcome [8] | outcome [9] | outcome [10] | outcome [11] | Potency [12] | outcome [17] | Potency [13] | outcome [14] | outcome [15] | Potency [16] | max activation [18] -2.71% | Potency [19] | Potency [20]
